According to PubChem BioAssay AID1347120 (National Center for Advancing Translational Sciences (NCATS), 2019):
In all, about 390,000 compounds went through this assay and about 930 (0.24%) were called active. Another 5% or so got no clear call; they are omitted. Only a selection was taken, and actives are over-represented in it overall. Unmarked numbers belong to inactive results. Calls follow the shape of the dose curve; as a rule, active = well fitted activation curve with a large enough effect; inconclusive = small, poorly fitted or top-dose-only effect; inactive = no such curve, though single readings can be large or run the other way.

assay: qHTS for Suppressors of FUS Proteinopathy: Primary screen using FUS-linked yeast assay; also: nearly all actives have a fitted effect of over 55% in size;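 as to growth rescue (activation): plate controls were DMSO vehicle for no effect and reference control for full effect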; settings: S. cerevisiae FUS-expressing, OD600, 24 h; Potency: growth rescue; series mostly up to 76.6 µM; growth rescue (activation): at the top concentration
Description: Several widespread neurodegenerative diseases, including Alzheimer disease, Huntington disease, Frontotemporal Lobar Degeneration (FTLD) and Amyotrophic Lateral Sclerosis (ALS), share a common pathological feature, namely accumulation of specific protein aggregates in diseased tissue. These diseases which is associated with protein misfolding (proteinopathies) have become increasingly problematic as the population ages and life expectancies are extended. Most proteinopathies are currently incurable, a situation confounded by the fact that the basis of neurodegeneration is generally poorly understood. There exists urgent and significant need to find therapeutics that can inhibit the toxicity associated with protein aggregation. A novel approach to understand the underlying mechanisms of neurodegenerative diseases has recently emerged in which the disease conditions are modeled in the yeast (Saccharomyces cerevisiae), a tractable eukaryotic organism with conserved protein quality control mechanisms. Yeast offers quick and reliable genetic manipulations and can be easily tailored to high-throughput screening (HTS).
For this project, a yeast model of the FUS proteinopathies (a spectrum of neurodegenerative diseases that include ALS and a subtype of FTLD) was generated and employed. The cytoplasmic accumulation of the DNA/RNA-binding protein FUS (also known as TLS) is causative to both familial and sporadic forms of ALS and FTLD. This yeast model recapitulates neuronal pathology by showing severe cytotoxicity associated with cytoplasmic accumulation of FUS aggregates and a specific interaction between FUS and TDP-43, another ALS-associated protein. […] Specifically, the cellular accumulation of misfolded FUS that disrupts RNA homeostasis in both yeast and higher eukaryotes. This model was validated to be suitable for quantitative HTS (qHTS) use for finding genetic or chemical factors that restore growth. […] Identified compounds that inhibits FUS-yeast toxicity is flagged, re-acquired, and validated for further investigation and optimization.
NIH Chemical Genomics Center [NCGC]
NIH Molecular Libraries Probe Production Centers Network [MLPCN]
Assay Submitter (PI): Frank Shewmaker PhD, Uniformed Services University of the Health Sciences
Compound CP55940 was used as the positive control. Column 1 was treated with CP55940 titration from 92uM (final concentration, 1:2 dilution), while Column 2 was treated with top dose 92uM. Columns 3 and 4 were treated with DMSO only as negative control to assess background and noise signal.
Four hundred fifty microliter of cultured yeast (in 20mL rich medium) provided by Dr. Shewmaker lab was incubated at 30C at 99% humidity for 3hr. The culture was then spun down at 4000rpm for 5min and the cell pellet was resuspended in 2mL of Sdmin Media + ALU(330) + 2.5% Raffinose. One hundred microliter of the suspension was added to 900uL of water and OD of the solution was obtained. Twenty mL of responding medium (provided by Shewmaker lab) + 2.5% raffinose was added to ensure cell density of 0.1; the solution was incubated overnight. Working cell solution (FUS-yeast in Sdmi + Sdmi + 1X ALU + 2% galactose media) was prepared (final OD at 0.005) and 3uL was dispensed in a 1536-well Aurora high based clear bottom assay plates. Controls and library compounds (at various final concentrations from 40uM to 0.32uM) were added using a 1536-well pin array using the Kalypsys pin-tool. The plates were then incubated for 24hrs in a cell-culture incubator (30C; 99% humidity). Absorbance at 600nm was then read using the PerkinElmer ViewLux plate reader.
Potency is read from the fitted curve at half-maximal effect.

Row | Structure (SMILES) | growth rescue (activation) [%] | Potency
1 | Cn1c(=O)c(=O)n(C)c2cc(NC(=O)c3ccccc3Br)ccc21 | -10.8 | –
2 | CC1CCC(N2CC(=O)N(CCC3=CCCCC3)C(c3ccc(F)cc3)C2=O)CC1 (stereo unspecified) | 20.9 | –
3 | CSc1ccccc1NC(=O)CCS(=O)(=O)c1nc(-c2cccs2)cc(C(F)(F)F)n1 | -9.46 | –
4 | Cc1ccc(NC(=O)c2nc(S(=O)(=O)Cc3cccc(C)c3)ncc2Cl)cc1 | -17.7 | –
5 | CCOC(=O)C1=C(C)NC2=C(C(=O)CC(C)(C)C2)C1c1ccsc1 (stereo unspecified) | 13.7 | –
6 | COCCNC(=O)c1cc(-c2cccc(Cl)c2)on1 | -21.7 | –
7 | O=C(C[C@H]1C/C=C\C[C@@H](NC(=O)OCC2c3ccccc3-c3ccccc32)C(=O)O[C@@H](c2ccccc2)CNC1=O)N[C@H](CO)Cc1ccccc1 | – | 35.5 µM (active)
8 | CC1CCc2sc(C(=O)N/N=C/C3CCCCC3)cc2C1 (stereo unspecified) | 27.8 | –
9 | Cc1ccc2nc(N3C(=O)C(O)=C(C(=O)c4ccco4)C3c3cccc(O)c3)sc2c1 (stereo unspecified) | – | 15.8 µM (active)
10 | COc1cccc(CNC(=O)c2ccc3c(c2)sc2nc(-c4cccc(OC)c4)cn23)c1 | 11.4 | –
11 | O=C(COc1ccccc1Cl)Nc1ccc2nc(SCC(=O)N3CCCC3)sc2c1 | 12.6 | –
12 | CC1Cc2cc(S(=O)(=O)CCC(=O)Nc3ccc(F)c(Cl)c3)ccc2N1C(=O)C1CC1 (stereo unspecified) | -4.02 | –
13 | CCOC(=O)N1CCC(NC(=O)c2cnn(-c3cccc(C)c3)c2C2CCN(C(=O)OC(C)(C)C)CC2)CC1 | 18.5 | –
14 | CCOc1ccc(C2CC(=O)c3c([nH]c(C(=O)OCc4ccccc4)c3C)C2)cc1 (stereo unspecified) | 1.74 | –
15 | CC1C(=O)Nc2ccc(S(=O)(=O)N3CCN(c4ccccc4F)CC3)cc2NC1=O (stereo unspecified) | -20 | –
16 | Cc1ccc(Cc2cnc(N)s2)o1 | – | 11.2 µM (active)
17 | Cc1c(Cl)cccc1NC(=O)Cn1cc(C(=O)c2cccs2)c2ccccc21 | -1.82 | –
18 | COc1ccc(S(=O)(=O)Nc2cccc3c2O[C@H](CN(C)S(=O)(=O)c2ccc(OC)cc2)[C@@H](C)CN([C@H](C)CO)C3=O)cc1 | 44.3 | –
19 | Cc1ccccc1C(=O)Nc1nnc(S(=O)(=O)N(C)c2ccc(Cl)cc2)s1 | -9.93 | –
20 | O=C(CSc1nccn1Cc1ccc(Cl)cc1)NCc1ccccc1 | 17.8 | –
21 | CCc1cccc(NC(=O)c2cc(-c3ccccc3)n[nH]2)c1 | -10.8 | –

Row | Structure (SMILES) | growth rescue (activation) [%] | Potency
22 | O=C(CSc1nccn1C1CCCC1)Nc1cc(C(F)(F)F)ccc1Cl | 9.55 | –
23 | CN(Cc1ccccc1)C(=O)CCS(=O)(=O)c1cc(Br)cc2c1N(C(=O)C1CC1)CC2 | 43.2 | –
24 | COC(=O)c1ccccc1NC(=O)c1ccc2c(=O)n3c(nc2c1)CCCCC3 | 16.4 | –
25 | O=C(CCS(=O)(=O)c1cc(Br)cc2c1N(C(=O)C1CC1)CC2)Nc1ccc(Br)cc1F | -0.121 | –
26 | CCOC(=O)C1=C(C)NC(SC)=NC1c1ccccc1 (stereo unspecified) | 25.4 | –
27 | CCN(C(=O)CSc1nnc(C)n2c1cc1occc12)c1ccccc1 | 22.4 | –
28 | CCOc1ccc(C(=O)Nc2ccc3nc4c(c(Nc5ccccc5OC)c3c2)CCCC4)cc1 | 36.6 | –
29 | COc1ccc(OC)c(-c2csc(-c3c(N)c(C(=O)c4ccccc4)n4ccccc34)n2)c1 | 14.2 | –
30 | COc1ccc(N2CCN(S(=O)(=O)c3ccc4c(c3)NC(=O)C(C)C(=O)N4)CC2)cc1 (stereo unspecified) | 5.53 | –
31 | CN1CCN(C2(CNC(=O)COc3ccc(C(C)(C)C)cc3)CCCCC2)CC1 | 20.4 | –
32 | CCN1CCN(c2cc(C)c3cc(NC(=O)c4cc(Cl)ccc4OC)ccc3n2)CC1 | 10.2 | –
33 | COc1ccccc1NC(=O)c1sc2nc(C)c(C(=O)Nc3ccc(Cl)cc3)c(-c3ccc(Br)cc3)c2c1N | 31 | –
34 | CN(c1ccccc1)S(=O)(=O)c1ccc(NC(=O)COc2ccccc2)cc1 | 17.1 | –
35 | COc1ccc2c(c1)Cc1sc(NC(=O)c3ccccc3Br)nc1-2 | – | 28.2 µM (active)
36 | CCCn1c(C)cc(/C=C(\C#N)C(=O)OCC(=O)Nc2cc(OC)c(OC)c(OC)c2)c1C | 23.6 | –
37 | O=C(c1ccc(C(F)(F)F)cc1)N1CCC(c2nc(-c3ccc(S(=O)(=O)N4CCCC4)cc3)no2)CC1 | 6.21 | –
38 | Cc1ccc(-n2ncc(C(=O)N(C)Cc3ccccc3)c2-n2cccc2)cc1 | 37.3 | –
39 | CC(=O)Nc1ccc(NC(=O)CCCc2nc(-c3ccc(C(C)(C)C)cc3)no2)cc1 | 1.65 | –
40 | Cc1cc(/C=N/NC(N)=O)c(C)n1C1CCCCC1 | – | 22.4 µM (active)
41 | COc1ccc(-c2onc(C)c2C)cc1S(=O)(=O)NCCc1ccccc1 | 10.1 | –
